From PubChem BioAssay (Tox21)
“And” between values parts separate entries of the source, which are not always exact repeats. Equal values may be shown once. Some structures have more than one record in an assay (separate samples or runs), and their calls can disagree. The source made the active and inactive calls. A call without a number means that no potency is given here. The call rests on the fitted dose curve; in most records, active means well fitted activation curve with a large enough effect in the repeat runs; inconclusive means weak or mixed curves; inactive means flat fitted curve, though single readings scatter.

Assay: A CellTox Green Cytotoxicity Assay to monitor cytotoxicity in HepG2 cells - 0 hour (AID 1224882); further: nearly all actives have a fitted effect of over 35% in size
Settings: CellTox Green fluorescence; series mostly up to 76.8 µM; cytotoxicity: at the top concentration
Method in brief: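 HepG2 cells, 600/well, preincubated 5 h with CellTox Green dye, then exposed to Tox21 compounds in DMSO at 37 C for up to 40 h. Dead-cell DNA fluorescence read at the indicated time point.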
Potency means the concentration at half of the fitted maximal effect.

SMILES | Potency | cytotoxicity
Cc1cc(Cc2cc(C)cc(C(C)(C)C)c2O)c(O)c(C(C)(C)C)c1 | inactive | 
CCn1cc(C(=O)O)c(=O)c2cc(F)c(N3CCNC(C)C3)c(F)c21 (stereo not drawn) |  | 2.73% [at 35.3 µM] (inactive)
Nc1cc(Cl)c(-c2cc(Cl)c(N)cc2Cl)cc1Cl |  | -0.134% (inactive)
CCC(=O)/C=C/C1C(C)=CCCC1(C)C (stereo not drawn) | inactive | 
NC12CC3CC(CC(C3)C1)C2 |  | 1.21% [at 35.3 µM] (inactive)
CC(C)CCOC(=O)c1ccc(N(C)C)cc1 |  | -0.347% [at 35.3 µM] (inactive)
CC(C)C(=O)c1c(C(C)C)nn2ccccc12 |  | -13.8% [at 35.3 µM] (inactive)
CC(=O)Nc1ccc(C(=O)CCl)cc1 | inactive | 
Cc1scc2c1N(C(=O)CN1CCN(C)CC1)c1ccccc1NC2=O |  | 5.83% [at 35.3 µM] (inactive)
COC(=O)/C=C/c1ccccc1 | inactive | 
CCc1cc(C(C)(C)C)c(O)c(C(C)(C)C)c1 | inactive | 
COC(=O)c1cccc(C(=O)OC)c1 | inactive and 38.9 µM (active) | 
O=C1OC2(c3ccc(O)cc3Oc3cc(O)ccc32)c2ccccc21 | 1.55 µM (active) and 301 nM (active) | 
CC1=C(C=O)C(C)(C)CC=C1 |  | -17.1% (inactive)
Nc1ccc2cc3ccccc3cc2c1 | inactive | 
Cc1cc(C2(c3cc(C)c(O)cc3C)OS(=O)(=O)c3ccccc32)c(C)cc1O | inactive | 
CCN(CC)C(=S)SSC(=S)N(CC)CC | inactive | 
CC(=O)N[C@@H](CS)C(=O)O | inactive | 
c1ccc2cc3c(ccc4ccccc43)cc2c1 | inactive | 

SMILES | Potency | cytotoxicity
COc1ccc(CCN2CCC(Nc3nc4ccccc4n3Cc3ccc(F)cc3)CC2)cc1 | inactive | 
c1ccc2c(c1)CCCC2C1=NCCN1 (stereo not drawn) |  | -2.11% [at 35.3 µM] (inactive)
CCn1c2ccccc2c2cc(N)ccc21 | inactive | 
CC1COC(=O)O1 (stereo not drawn) | inactive and 43.6 µM (active) | 
Cc1cccc([N+](=O)[O-])c1C(=O)O |  | -0.492% (inactive)
CO[Si](OC)(OC)c1ccccc1 |  | -5.21% (inactive)
CCC(C)(Oc1ccc(C2(c3ccc(OC(C)(CC)C(=O)O)cc3)CCCCC2)cc1)C(=O)O (stereo not drawn) |  | 2.18% [at 35.3 µM] (inactive)
C#CC(C)(CC)OC(=O)c1ccccc1C(=O)O (stereo not drawn) |  | 4.43% [at 35.3 µM] (inactive)
O=C(OCc1ccccc1)c1ccc(O)cc1 | inactive | 
NC(N)=NC(=O)Cc1c(Cl)cccc1Cl |  | 11.6% [at 35.3 µM] (inactive)
O=Nc1ccc(Nc2ccccc2)cc1 | inactive | 
CCCCN(CCO)CCCC |  | -6.04% (inactive)
C/C=C/c1ccc(OCC)c(O)c1 | inactive | 
C=C(C)C(=O)O | inactive | 
COC(c1ccccc1)(c1ccccc1)[C@H](Oc1nc(C)cc(C)n1)C(=O)O |  | -17.1% [at 35.3 µM] (inactive)
Nc1cc(S(=O)(=O)O)cc2cc(S(=O)(=O)O)cc(O)c12 | inactive | 
CCOc1ccc2c(c1)C(C)=CC(C)(C)N2 | inactive | 
c1ccc2n[nH]nc2c1 | inactive | 
CCCNC(C)C(=O)Nc1ccccc1C (stereo not drawn) |  | -6.96% [at 35.3 µM] (inactive)
